For 39 molecules, inhibition results are on record in PubChem BioAssay.

Activity calls are given as the source filed them. The rule behind the calls is not given here.

The target of the assay is L-lactate dehydrogenase (Plasmodium falciparum (isolate CDC / Honduras)) (UniProt Q27743). The assay is described as follows: PfLDH activity inhibition – cell lysate, 3D7 strain, counter-screen for P. falciparum growth inhibition project (AID 2304).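 Note: 0% = vehicle and 100% = reference inhibitor.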 Conditions: P. falciparum 3D7 crude extract, LDH APAD/NBT absorbance; at 2 µM; active compounds read high.
Chain of L-lactate dehydrogenase (Plasmodium falciparum (isolate CDC / Honduras)) (Q27743 whole entry, looked up): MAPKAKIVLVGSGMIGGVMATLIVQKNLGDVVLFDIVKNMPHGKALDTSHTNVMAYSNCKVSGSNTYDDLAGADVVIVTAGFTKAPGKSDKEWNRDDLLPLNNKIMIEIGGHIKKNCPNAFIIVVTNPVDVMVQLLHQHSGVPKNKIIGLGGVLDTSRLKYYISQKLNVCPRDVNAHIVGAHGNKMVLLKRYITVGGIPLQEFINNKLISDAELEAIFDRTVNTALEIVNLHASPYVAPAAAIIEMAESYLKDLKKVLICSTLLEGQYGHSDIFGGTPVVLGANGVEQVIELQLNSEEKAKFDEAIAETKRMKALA
As a reminder, the inhibition is the relative decrease from the control value, in per cent. In the case of `COc1cccc(CNC[C@@H](O)[C@H](Cc2ccccc2)NC(=O)c2cc(C(C)C)cc(N3CCCC3=O)c2)c1`, the inhibition is -4% (inactive). To `COc1ccc2ncc(C#N)c(CCN3CCC(NCc4ccc5c(c4)OCCO5)CC3)c2c1` belongs -4% (inactive); to `CCC(CC)(Cc1ccccc1)NC(=O)[C@H](CC(C)C)Nc1ccc(C#N)c2ccccc12`, -1% (inactive). With `O=S(=O)(Nc1cccc(CCN2CCCCC2CCN2CCCC2)c1)c1ccc(-c2ccccc2)cc1` (centres undefined) the figure was 0% (inactive); with `COc1cccc2sc(N3CCN(C(=O)c4ccc([N+](=O)[O-])o4)CC3)nc12`, 1% (inactive); with `Cc1onc(-c2c(F)cccc2Cl)c1C(=O)Nc1ccccc1I`, -4% (inactive). With `Cc1ccccc1C1CCN(C2CCC(NC(=O)c3ccc(-c4cccs4)s3)CC2)CC1` (centres undefined) the figure was -2% (inactive); with `COc1ccccc1CCNc1nc(C)cc(NCCC(=O)Nc2ccccc2)n1`, 0% (inactive). With `O=C(Cn1c(CCc2cccc(F)c2F)cc(=O)c2ccccc21)N(CCN1CCCC1)Cc1ccc(-c2ccc(C(F)(F)F)cc2)cc1`, the inhibition was -2% (inactive). Take `O=C(CCN1C(=O)c2ccccc2C1=O)N1CCN(CC=Cc2ccccc2)CC1`: the inhibition is -1% (inactive). With `Cc1cccc(CN2CCCC3(CCN(Cc4ccccc4O)C3)C2)c1` (centres undefined) the figure was -3% (inactive). In the case of `Nc1nc2c(c(=O)[nH]1)CN(S(=O)(=O)c1ccc(C(=O)N[C@@H](CCC(=O)O)C(=O)O)cc1)CC2`, the inhibition was 6% (inactive). With `O=C(Nc1cccc(-c2nc3ccccc3[nH]2)c1)c1ccc(-c2cccc([N+](=O)[O-])c2)o1` the figure was -1% (inactive); with `O=C(/C=C/c1ccc(Cl)c(Cl)c1)NCCCCCCN1CCN(C(=O)Nc2cccc(Cl)c2)CC1`, -3% (inactive); with `CC(Cc1ccc(CNC(=O)NCc2ccc(CC(C)NCCc3cccc(Cl)c3)cc2)cc1)NCCc1cccc(Cl)c1` (centres undefined), -4% (inactive). With `CCCCCCN1CCC(NCc2cccc(C#N)c2)CC1` the figure was -1% (inactive). For `O=C(Nc1cccc(CN2CCCN(Cc3cccc(O)c3)CC2)c1)c1ccc(-c2ccccc2)cc1`, the inhibition is 3% (inactive). With `FC(F)(F)c1ccc2nc(-c3ccc(-c4cccc(CNCCc5cccnc5)c4)s3)[nH]c2c1` the figure was -3% (inactive). To `CCCCCCCNC(=O)NCC1CCCN(CCCCCNC(=O)/C=C/c2ccc(Cl)c(Cl)c2)C1` (centres undefined) belongs -1% (inactive); to `CC1CCc2c(C(=O)Nc3c(F)cc(F)cc3Br)csc2C1` (centres undefined), 3% (inactive); to `CC(C)COc1ccc(Cl)cc1Cc1ccc(-c2nc3ccc(CCN(C)C)cc3[nH]2)o1`, 3% (inactive). With `CCOc1ccc(C2CCN(CCCCNC(=O)c3ccc(NC(=O)c4ccc(Cl)cc4)cc3)CC2)c(OCC)c1` the figure was 0% (inactive); with `O=C(N[C@@H](CC1CCCCC1)C(=O)NC1CCCc2ccccc21)c1ccc(O)c(-c2ccc(Cl)c(Cl)c2)c1` (some centres undefined), -3% (inactive); with `CCOC(=O)c1ccc(-c2cnoc2-c2cc(CC)c(OC)cc2O)o1`, 1% (inactive). Take `Cc1ccc2cc(NC(=O)c3cccc(C(=O)Nc4ccc5nc(C)ccc5c4)n3)ccc2n1`: the inhibition is 4% (inactive).

As for `CC1CC(NCCCNc2cc(=O)c3ccccc3[nH]2)c2c(Cl)c(Cl)cc(Cl)c21` (centres undefined), the inhibition was 2% (inactive). With `N#Cc1ccc2c(c1)CCN(CCCn1c(-c3ccc4ccccc4c3)nc3ccncc31)CC2` the figure was 4% (inactive). Turning to `O=C(Nc1ccc2nc3n(c(=O)c2c1)CCCCC3)C(=O)N1CCN(c2ccc(F)cc2)CC1`, the inhibition is -1% (inactive). With `COc1ccc2nccc(N3CCN(CCNCc4ccc5c(n4)NC(=O)CS5)CC3)c2n1` the figure was 1% (inactive); with `COc1ccc(NC(=O)Nc2ccc(-c3ccncc3)c(C(F)(F)F)c2)cc1N1CCN(C)CC1`, 2% (inactive); with `O=S(=O)(NCCN1CCCC1)c1cccc(-c2ccc(CNCc3ccc(F)cc3)cc2)c1`, 6% (inactive).

For `O=C(NC1CC1)c1ccc(N2CCOc3ccc(Cl)cc32)s1`, the inhibition is 5% (inactive). As to `CCOc1cc(Cc2cnc(N)nc2N)cc(OCC)c1OCCCCC(=O)OC`, the inhibition was 0% (inactive). To `Clc1ccc(-c2ccc(C=NNc3nc(Nc4ccccc4)nc(Nc4ccccc4)n3)o2)cc1Cl` belongs -1% (inactive); to `CCOC(=O)CNC(=O)N(CCN(Cc1ccccc1)C(=O)NCC(=O)OCC)Cc1ccccc1`, 5% (inactive); to `CCN(CC)CCN(Cc1ccc(-c2ccc(C(F)(F)F)s2)cc1)C(=O)Cn1c(CCc2cccc(F)c2F)nc(=O)c2ccccc21`, 3% (inactive). To `O=C(Nc1cccc(-c2ccc(CN3CCNCC3)cc2)c1)c1cccc(Cl)c1` belongs -4% (inactive).

Take `Cc1cccc(Cn2c(Cc3ccccc3)nnc2Sc2ccc([N+](=O)[O-])c(C#N)c2)c1`: the inhibition is -2% (inactive). To `COc1cc(-c2ccc(-c3cnc(N)nc3OC)[nH]2)cc(OC)c1OC` belongs -2% (inactive).
